# Test results: PubChem BioAssay AID651664 (NMMLSC, 2012)
# Fewer than 10 of roughly 1,800 compounds were called active.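 How the source made its calls: active means inhibition of granule release above a set limit; inactive means the rest.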 Not all results are given here.
# Experiment: LAMP-1 surface externalization blockers in TALL-104 cells – cell-based, flow cytometry, validation set (AID 651664)
# Settings: TALL-104 LAMP-1 externalization, at 15.2 µM, active compounds read high, stimulated with thapsigargin and PMA
row,SMILES,inhibition
1,O=c1cc(N2CCc3ccccc3C2)[nH]c(=O)n1C1CCCCC1,8.4% (inactive)
2,COc1cc(N)cc(NC(=O)c2ccncc2)c1,-0.4% (inactive)
3,O=C(/C=C/Nc1cccc(C(F)(F)F)c1)c1ccc(Oc2ncccn2)cc1,-1% (inactive)
4,CC(C(=O)O)N1C(=O)CSc2ncccc21 (stereo not drawn),2.4% (inactive)
5,O=C(Oc1ccccc1)N1CCN(c2ccc(F)cc2)CC1,6.6% (inactive)
6,Cc1ccc2c(c1Br)/C(=N/N1C(=O)c3ccccc3C1=O)C(=O)N2,-3.6% (inactive)
7,C=C(C)CN1C(=O)C(O)(CC(=O)c2ccc3c(c2)OCCO3)c2ccccc21 (stereo not drawn),1.5% (inactive)
8,CCOc1cc(/C=N/n2cnnc2)cc(Br)c1O,-0.7% (inactive)
9,COc1ccc(-c2cn[nH]c2N)cc1OC,2.5% (inactive)
10,CC1CCN(S(=O)(=O)c2ccc(F)c(C(=O)O)c2)CC1,3.9% (inactive)
11,COC(=O)CN1C(=O)C(O)(CC(=O)c2ccc(C)o2)c2ccccc21 (stereo not drawn),-1.9% (inactive)
12,CC(=O)COc1ncn(-c2ccccc2)n1,0.2% (inactive)
13,Cc1ccc(S(=O)(=O)N2CCN(C(=O)c3cc4c(C)nn(-c5ccccc5C)c4s3)CC2)cc1,-1.8% (inactive)
14,[O-]C1=N/[N+](=C/c2ccccc2Cl)CC1,-2.2% (inactive)
15,O=C(NCC1CCCO1)/C(=C\c1ccco1)NC(=O)c1ccccc1 (stereo not drawn),-2.2% (inactive)
16,O=C(Nc1ccccc1)N1CCN(c2ccccn2)CC1,-1.4% (inactive)
17,Cc1ccc(C(=O)Cn2cnc3ccccc3c2=O)cc1C,6.9% (inactive)
18,CC(C)c1ccc(NS(=O)(=O)c2ccc3[nH]cc(C(=O)N4CCC(C(N)=O)CC4)c(=O)c3c2)cc1,-0.7% (inactive)
19,Cc1nc2cc(S(=O)(=O)N3CCC(C(=O)O)CC3)ccc2n1C1CCCC1,-3.7% (inactive)
20,COc1ccc(/C(O)=C2/C(=O)C(=O)N(CCCN(C)C)C2c2ccc(Cl)cc2)cc1OC (stereo not drawn),6.2% (inactive)
21,C=CCn1c(-c2ccco2)n[nH]c1=S,-0.5% (inactive)

row,SMILES,inhibition
1,CCOC(=O)C1CCN(C(=O)CN(c2cc(OC)ccc2OC)S(=O)(=O)c2ccccc2)CC1,-2.6% (inactive)
2,CCS(=O)(=O)N1CCCC(C(=O)NC2CCCCC2C)C1 (stereo not drawn),0.3% (inactive)
3,Cc1cnc(NC(=O)c2ccc3c(c2)C(=O)N(Cc2ccco2)C3=O)s1,-1.3% (inactive)
4,O=c1[nH]c2c(s1)C(c1ccccc1)C1C3CCC(C3)C1S2 (stereo not drawn),0.8% (inactive)
5,CC(C)(C)NC(=O)C1Cc2ccccc2CN1C(=O)Nc1cccc(Cl)c1 (stereo not drawn),3.6% (inactive)
6,CCNc1nc(NCC)nc(OCCOC(=O)COc2ccc(Cl)cc2Cl)n1,-2.4% (inactive)
7,CCOC(=O)c1sc2nc(CC(=O)OC)nc(NCCN3CCOCC3)c2c1C,-2.4% (inactive)
8,Cc1nc2c(=O)oc3ccccc3c2n1-c1ccccc1,-0.5% (inactive)
9,CCC(C)NC(=O)CSc1nnc(-c2cc(-c3cccs3)nc3ccccc23)o1 (stereo not drawn),-1.3% (inactive)
10,O=C(NCc1nc2ccccc2[nH]1)c1cc2ccccc2oc1=O,6.1% (inactive)
11,Cn1c(-c2ccccc2Br)n[nH]c1=S,89.2% (active)
12,CN(C)c1nc(SCc2ccccc2Cl)nc2c1CCCC2,-0.7% (inactive)
13,N#Cc1ccc(C(=O)Nc2ccc(S(=O)(=O)NC3=NCCCCC3)cc2)cc1,4.4% (inactive)
14,O=C(CSc1ncnc2c1cnn2Cc1ccccc1)Nc1ccc2c(c1)OCCO2,0.3% (inactive)
15,COc1ccc(CN2CCOCC2)cc1,1.5% (inactive)
16,Cc1nn2c(N)c(C#N)cnc2c1-c1ccc(Cl)cc1,2.5% (inactive)
17,CCCCN(CCCC)C(=S)N/N=C/c1c(C)[nH]n(-c2ccccc2)c1=O,-0.4% (inactive)
18,O=C(CSc1nnc(-c2cccs2)n1-c1ccccc1)Nc1ccccc1,22.8% (inactive)
19,CC(C)(C)NC(=O)C(=O)N/N=C/c1ccc(Br)cc1,-2.4% (inactive)
20,CSCC[C@H](NC(=O)NCCC1=CCCCC1)C(=O)O,1.1% (inactive)
21,O=C(/C=N/O)Nc1ccc(F)cc1,-2.8% (inactive)

row,SMILES,inhibition
1,CC12Cc3ccc4ccccc4c3C=C1C[N+](C)(C)C2 (stereo not drawn),-0.3% (inactive)
2,Cc1ccc(-c2nc(N)c3c(-c4ccc(C)cc4)nn(C(C)(C)C)c3n2)cc1,0% (inactive)
3,O=C(CSc1nnc(CNc2ccc(F)cc2)n1-c1ccccc1)N1CCOCC1,-4.6% (inactive)
4,FC(F)(F)c1cccc(NC(=S)N2CCN(c3cccc(C(F)(F)F)c3)CC2)c1,-4.7% (inactive)
5,NC(=S)N/N=C/c1ccc(-c2cccc([N+](=O)[O-])c2)o1,1.9% (inactive)
6,COC(=O)c1cc(NC(=O)CN(c2ccc3c(c2)OCO3)S(C)(=O)=O)ccc1Cl,1.7% (inactive)
7,COCCNc1nc2ccccc2nc1NS(=O)(=O)c1ccc(C)cc1C,2.3% (inactive)
8,COc1cccc2cc(C(=O)Nc3cccc(C)n3)c(=O)oc12,4.9% (inactive)
9,COC(=O)C1=CN(CCCN2CCCC2=O)C=C(C(=O)OC)C1c1ccccc1C(F)(F)F,3.5% (inactive)
10,CCN(CC)C(=O)CSc1nc2ccccc2c(=O)[nH]1,0.4% (inactive)
11,CCCCSC(=S)N(C)C1CCS(=O)(=O)C1 (stereo not drawn),-0.4% (inactive)
12,Clc1ccc(/C=N/NC(=Nc2ccccc2)c2ccccn2)c(Cl)c1,1.5% (inactive)
13,Cc1ccc(C(=O)C2(C)C3c4cc(Br)ccc4OC(=O)C32C(=O)c2ccco2)cc1 (stereo not drawn),93.2% (active)
14,Fc1cc2nc(-c3ccncc3)[nH]c2cc1F,-0.1% (inactive)
15,CCCCN(CCCC)CP(=O)(c1ccccc1)c1ccccc1,0% (inactive)
16,O=C(c1ccccc1)N(CCN1CCOCC1)C1(C(=O)Nc2ccccc2)CCCCC1,5.2% (inactive)
17,CCCS(=O)(=O)N1CCCC(C(=O)NCCN(Cc2ccccc2)C(C)C)C1 (stereo not drawn),-0.7% (inactive)
18,O=C(O)c1c[nH]c(=S)n1-c1ccc(F)cc1,1.2% (inactive)
19,CCCn1c2c(c(O)c(C(=O)Nc3ccccc3)c1=O)CCCC2,1.8% (inactive)
20,COc1ccc(N=C2S/C(=C\c3ccc(C)s3)C(=O)N2CC(C)C)cc1,-0.3% (inactive)
21,COC(=O)c1ccc(N2C(=O)CC(N(C)CCc3ccc(OC)c(OC)c3)C2=O)cc1 (stereo not drawn),66% (active)
